Tau ThT inhib: inhibitors of human tau fibril formation, thioflavin T binding; Potency, µM (series often up to 57.4 µM), inactives show at the highest dose activity, negative = inhibition, usual class: inhibitors; recombinant tau K18 P301L, heparin-induced fibrillization, ThT fluorescence; AID 1460; 2.1% of 270,000 active; also: % is scaled to controls: 0 for no effect and ±100 for the full control effect; nearly all actives have a fitted effect of over 55% in size
Target sequence (P10636 561-689 P618L limits assumed): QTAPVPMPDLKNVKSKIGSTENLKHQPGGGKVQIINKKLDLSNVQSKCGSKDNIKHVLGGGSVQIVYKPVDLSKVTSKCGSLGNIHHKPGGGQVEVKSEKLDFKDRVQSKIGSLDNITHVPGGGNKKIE
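Heparin-induced (20 uM) aggregation of recombinant human K18 P301L tau, 15 uM unlabeled with 0.24 uM labeled, pH 7 acetate buffer, 6 hr at 37 C with compound. Fibrils quantified by 30 uM ThT fluorescence after 1 hr ambient incubation.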
Tau fluor counter: counter-screen for tau fibril formation inhibitors | tau K18 P301L Alexa594 fluorescence, heparin fibrillization | Potency, µM (series often up to 57.7 µM), inactives show at the top dose activity change, negative = decrease | 0.93% of 280,000 active | AID 1463; also: % is scaled to controls: 0 for no effect and ±100 for the full control effect; nearly all actives have a fitted effect of over 55% in size
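Human tau K18 P301L (15 uM unlabeled, 0.24 uM Alexa 594-labeled) in 100 mM sodium acetate pH 7 with 20 uM heparin, 6 hr at 37 C. ThT 30 uM added, 1 hr ambient; Alexa 594 FP and total fluorescence read at 555/632 nm.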
Tau FP inhib: blocks human tau fibril formation measured by polarization; 0.39% of 280,000 active; K18 P301L tau heparin fibrillization, Alexa594 FP, 6 h; AID 1468; Potency, µM (doses to about 57.7 µM), inactives show top-dose activity, negative = inhibition, most hits filed as inhibitors; also: % is scaled to controls: 0 for no effect and ±100 for the full control effect; nearly all actives have a fitted effect of over 55% in size
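Compound effects on tau fibrillization are measured by Alexa 594 fluorescence polarization (ex 555, em 632 nm). K18 P301L tau is used at 15 uM with 0.24 uM labeled tracer, and 20 uM heparin induces aggregation over 6 hr at 37 C.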
HTT ATP protect: cytoprotection in Huntington HTT-Q103 PC12 cell model; PC12 HTT-Q103 induced, cytoprotection, ATP luminescence, 40 h; Potency, µM (doses to about 56.4 µM), inactives show cytoprotection (ATP increase), usual class: activators; 0.14% of 230,000 active; AID 1471; also: % of control where 0% means no effect; nearly all actives have a fitted effect of over 45% in size
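Compounds added alongside 100 nM tebufenozide, which induces toxic Q103 huntingtin exon 1-GFP in stable PC12 cells; surviving cells quantified by luminescent ATP measurement. Medium: phenol red-free DMEM, 5% equine and 5% calf serum.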
HttQ103 aggreg: inhibitors of mutant huntingtin aggregate formation in PC12 cells; Potency, µM (highest dose often 46.1 µM), inactives show top-dose activity change, negative = inhibition, most hits filed as inhibitors; PC12 HttQ103-GFP aggregates, Acumen cytometry, 40 h; 1.1% of 220,000 active; also: % is scaled to controls: 0 for no effect and ±100 for the full control effect; nearly all actives have a fitted effect of over 60% in size
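Aggregate formation scored by laser-scanning cytometer (488 excitation, 500–530 emission) in lysed PC12 cells expressing Q103-GFP after 100 nM tebufenozide induction; library tested in dose series, with ATPLite reagent added in the multiplex.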
* marks the source's active call; other numbers are inactive results; ? = inconclusive; · = no result given; [ ] = dose if it differs, or a comment. Only some compounds are listed: those with a hit (about 3.7% of all), similar ones and a draw of the others. Calls follow the shape of the dose curve; as a rule, active = well fitted curve in the direction sought with a large enough effect; inconclusive = small, poorly fitted or top-dose-only effect, or another doubt; inactive = no such curve, though single readings can be large; an effect the other way counts as inactive or inconclusive. Potency is read from the fitted curve at half-maximal effect.

SMILES | Tau ThT inhib | Tau fluor counter | Tau FP inhib | HTT ATP protect | HttQ103 aggreg
CCN(CC(=O)Nc1c(C(=O)OC)[nH]c2ccc(Cl)cc12)c1ccc2c(c1)OCO2 | ? | 7.9µM*[quencher] | 12% | -27%[0.074 µM] | ?
O=C1c2ccccc2C(=O)C12OC2c1ccc(Cl)cc1Cl (stereo not given) | 10µM* | ? | ? | 27%[10 µM] | 25µM*
COc1cc(/C=C2/SC(=Nc3ccc(O)cc3)NC2=O)ccc1O | 4.5µM* | ? | ? | -66%[10 µM] | -23%[9.22 µM]
N#C/C(=C\c1ccc(-c2ccccc2[N+](=O)[O-])o1)C(=O)Nc1nc(-c2cccs2)cs1 | 2.8µM* | ? | 0% | 0%[10 µM] | 8%
CC1(C)[C@@H](CC(=O)O)CCC[C@@H]1CC(=O)O | · | · | · | -12%[10 µM] | ·
O=C1c2ccccc2C(=O)c2c(Nc3ccc(CCO)cc3)ccc(O)c21 | 2.8µM* | 1.8µM*[quencher] | ? | 10%[10 µM] | 17%[9.22 µM]
Cc1cc(C)c(C(=O)COC(=O)c2cc([N+](=O)[O-])ccc2NCCO)cc1C | -12% | ? | ? | · | 0.014µM*
COc1ccc(N=Cc2[nH]c3ccccc3c2O)cc1 | 18µM* | -27% | ? | -28% | 5%
O=C(C1CCCCC1)N(CCN1CCN(c2ccccc2CO)CC1)c1ccccn1 | -4% | -8% | -1% | -38% | ·
NC(=O)c1c(N)sc2c1CCCC2 | 22µM* | -25% | ? | -30% | -20%
Cc1ccc(CNc2ccc3c(c2)OCO3)c(C)c1 | 13µM* | ? | ? | -48% | -1%
O=C1c2oc3ccccc3c(=O)c2C(c2ccc(O)cc2)N1Cc1ccc2c(c1)OCO2 (stereo not given) | 12% | 14% | -8% | · | ·
COc1ccc(Nc2cc(C(=O)NCCCN(C)Cc3ccccc3)c3ccccc3n2)cc1 | ? | 13µM*[quencher] | ? | · | ·
COc1cccc(-c2ccc3c(N)c(C(=O)Nc4cc(F)ccc4F)sc3n2)c1 | ? | ? | 12% | · | ·
COc1cc(NC(=O)Nc2ccccc2)c(OC)cc1NC(=O)CN1CCCCC1 | ? | 28µM*[quencher] | ? | -22%[10 µM] | 5%
CN1CCC[C@@H]1c1cccnc1.O=C(O)c1ccccc1O.O=C([OH2+])c1ccccc1O.O=C([OH2+])c1ccccc1O.O=C([OH2+])c1ccccc1O.[Cu] | · | · | · | -9%[10 µM] | ·
CCc1cccc(C)c1NC(=O)CCn1c(=O)c2cccn2c2ccccc21 | -7% | -10% | 14% | · | ·
Oc1ccc(/C=N/N2CCN(C3c4ccccc4-c4ccccc43)CC2)cc1O | ? | 13µM*[quencher] | ? | -60%[10 µM] | -7%[9.22 µM]
C1CCCNCC1 | · | · | · | -24% | ·
C[C@@H]1CC2(OC(O)[C@]3(C)O[C@H]23)O[C@H]2C[C@@]3(C)[C@@H]4CC[C@H]5C(C)(C)C(O[C@@H]6OC[C@@H](O)[C@H](O)[C@H]6O)CC[C@@]56C[C@@]46CC[C@]3(C)[C@@H]12 (stereo not given in full) | · | · | · | -78% | ·
CCOC(=O)Cn1c(=O)n(Cc2ccco2)c(=O)c2ccc(C(=O)NC3CCCC3)cc21 | -13% | -15% | -8% | -18% | -6%
CCOC(=O)C1=C(C)NC(=O)NC1c1c(O)ccc2ccccc12 (stereo not given) | -10% | -4% | 4% | -6% | 25%
CCC(C)Cn1c(C)nc2ccccc21 (stereo not given) | 2% | 3% | -8% | -31% | 20µM*
Cc1nc(SCC(=O)OC(C)(C)C)c2c3c(sc2n1)CCCC3 | -12% | -6% | -1% | · | ·
COc1ccc(-c2cc(C(F)F)n3ncc(C(=O)N4CCc5ccccc54)c3n2)cc1 | -10% | 3%[2.34 µM] | -5%[2.34 µM] | -69%[10 µM] | 1.6µM*
C[C@]12C[C@@](C)(C=C1/C=C/c1ccc(C(F)(F)F)cc1)C(=O)C[C@H]2c1ccc(C(F)(F)F)cc1 | -3% | -10% | -3% | 16% | ·
O=C(Nc1ccc(N2CCCC(O)C2)cc1)c1snc2c(=O)[nH]cnc12 (stereo not given) | 3.5µM* | -29% | 0% | -59% | 6%

High-throughput results (PubChem)
